Tests used:
Assay in all cases: DAPPL (digital affinity profiling via proximity ligation, sequencing); 10 mM Tris-HCl pH 7.5, 50 mM NaCl, 1 mM DTT, 4% glycerol, room temperature, 30 min; GST-TFs on glutathione beads, 16-mer random dsDNA library, 0.1% formaldehyde crosslink after washing; high values mean tight binding
Conditions in all cases: protein: recombinant; tags: N-terminal GST; dsDNA, one strand shown
[1] = molecular target: T1, ERF (Homo sapiens, UniProt P50548 1-548)
T1 sequence: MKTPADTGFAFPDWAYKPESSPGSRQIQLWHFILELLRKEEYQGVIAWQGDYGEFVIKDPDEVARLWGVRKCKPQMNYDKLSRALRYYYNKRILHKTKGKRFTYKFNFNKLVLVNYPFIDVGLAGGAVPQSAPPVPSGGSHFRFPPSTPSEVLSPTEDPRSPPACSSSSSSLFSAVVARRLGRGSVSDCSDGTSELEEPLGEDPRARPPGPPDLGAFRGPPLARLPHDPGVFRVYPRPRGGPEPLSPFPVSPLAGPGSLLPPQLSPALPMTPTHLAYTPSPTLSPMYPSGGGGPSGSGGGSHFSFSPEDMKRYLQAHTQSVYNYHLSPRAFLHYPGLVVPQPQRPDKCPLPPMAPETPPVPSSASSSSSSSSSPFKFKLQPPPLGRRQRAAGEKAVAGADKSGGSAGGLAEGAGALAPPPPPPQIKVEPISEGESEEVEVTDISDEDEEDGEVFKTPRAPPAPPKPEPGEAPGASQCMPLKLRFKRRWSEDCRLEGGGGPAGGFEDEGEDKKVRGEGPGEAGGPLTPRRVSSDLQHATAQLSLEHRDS
How it was run: (§1)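 Beads coated with glutathione captured GST-fused human transcription factors that had been expressed in yeast, and the factors were then given DNA barcodes and pooled with a tag-only sample. The pools were incubated with 200 nmole of a random double-stranded 16-mer DNA library in Tris/NaCl/DTT/glycerol buffer for 30 min at room temperature, washed, crosslinked with 0.1% formaldehyde and proximity-ligated with BsaI/T4 ligase at 37 °C for 1 h. PCR amplification and Illumina NextSeq500 sequencing came last. Binding signal is each hexamer's read frequency for a factor divided by its frequency for the tag-only sample.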

[2] = molecular target: T2, ETV3L (Homo sapiens, UniProt Q6ZN32 1-361)
T2 sequence: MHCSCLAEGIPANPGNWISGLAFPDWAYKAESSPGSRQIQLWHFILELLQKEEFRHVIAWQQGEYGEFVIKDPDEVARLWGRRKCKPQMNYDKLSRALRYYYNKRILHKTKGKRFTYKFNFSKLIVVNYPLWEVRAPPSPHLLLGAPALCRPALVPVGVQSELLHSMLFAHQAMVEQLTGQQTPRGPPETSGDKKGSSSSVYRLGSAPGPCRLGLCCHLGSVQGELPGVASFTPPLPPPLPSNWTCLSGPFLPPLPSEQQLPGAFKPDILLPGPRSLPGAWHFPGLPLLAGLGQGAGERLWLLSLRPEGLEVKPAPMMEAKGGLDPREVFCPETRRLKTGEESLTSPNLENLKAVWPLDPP
How it was run: as §1

[3] = molecular target: T3, ETS2 (Homo sapiens, UniProt P15036 1-469)
T3 sequence: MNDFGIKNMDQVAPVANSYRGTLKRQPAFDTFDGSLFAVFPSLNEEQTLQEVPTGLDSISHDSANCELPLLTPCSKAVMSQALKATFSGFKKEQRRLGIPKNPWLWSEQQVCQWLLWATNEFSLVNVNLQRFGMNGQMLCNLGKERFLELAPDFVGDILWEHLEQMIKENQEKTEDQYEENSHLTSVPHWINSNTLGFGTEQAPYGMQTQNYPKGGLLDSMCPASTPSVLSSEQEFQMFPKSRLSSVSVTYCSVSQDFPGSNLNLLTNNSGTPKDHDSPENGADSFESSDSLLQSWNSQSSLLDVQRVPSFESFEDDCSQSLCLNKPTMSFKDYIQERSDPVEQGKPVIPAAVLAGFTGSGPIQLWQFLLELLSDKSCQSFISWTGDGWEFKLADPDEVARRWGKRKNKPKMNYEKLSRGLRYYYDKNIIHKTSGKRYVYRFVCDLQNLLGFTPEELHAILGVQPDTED
How it was run: as §1

[4] = molecular target: T4, SPDEF (Homo sapiens, UniProt O95238 1-335)
T4 sequence: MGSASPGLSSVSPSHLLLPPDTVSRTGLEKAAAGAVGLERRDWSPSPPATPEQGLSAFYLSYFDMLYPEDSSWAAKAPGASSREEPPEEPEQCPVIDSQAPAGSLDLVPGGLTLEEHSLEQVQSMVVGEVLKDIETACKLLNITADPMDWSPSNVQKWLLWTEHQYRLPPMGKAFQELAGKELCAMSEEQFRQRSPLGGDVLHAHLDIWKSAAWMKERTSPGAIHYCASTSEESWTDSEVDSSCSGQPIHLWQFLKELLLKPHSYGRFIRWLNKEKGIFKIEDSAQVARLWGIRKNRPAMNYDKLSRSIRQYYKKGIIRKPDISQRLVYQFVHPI
How it was run: as §1

[5] = molecular target: T5, ETV7 (Homo sapiens, UniProt Q9Y603 1-341)
T5 sequence: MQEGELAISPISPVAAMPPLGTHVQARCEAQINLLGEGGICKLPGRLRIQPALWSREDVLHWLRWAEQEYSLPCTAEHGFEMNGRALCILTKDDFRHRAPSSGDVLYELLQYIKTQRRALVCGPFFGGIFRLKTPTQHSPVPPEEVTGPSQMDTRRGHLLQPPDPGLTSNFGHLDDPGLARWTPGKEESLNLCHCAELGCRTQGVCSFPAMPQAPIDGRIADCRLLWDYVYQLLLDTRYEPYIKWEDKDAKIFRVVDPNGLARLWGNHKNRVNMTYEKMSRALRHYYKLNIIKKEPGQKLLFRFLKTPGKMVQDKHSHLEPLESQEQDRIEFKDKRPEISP
How it was run: as §1

[6] = molecular target: T6, ELF5 (Homo sapiens, UniProt Q9UKW6-2 1-255)
T6 sequence: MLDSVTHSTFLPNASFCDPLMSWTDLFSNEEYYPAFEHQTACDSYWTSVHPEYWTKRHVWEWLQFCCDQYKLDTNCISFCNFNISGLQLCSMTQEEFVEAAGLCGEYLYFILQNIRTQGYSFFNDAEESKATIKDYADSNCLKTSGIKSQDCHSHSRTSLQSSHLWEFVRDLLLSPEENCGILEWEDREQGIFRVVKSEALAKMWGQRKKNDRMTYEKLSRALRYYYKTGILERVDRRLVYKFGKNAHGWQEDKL
How it was run: as §1

[7] = molecular target: T7, ETV3 (Homo sapiens, UniProt P41162-2 1-143)
T7 sequence: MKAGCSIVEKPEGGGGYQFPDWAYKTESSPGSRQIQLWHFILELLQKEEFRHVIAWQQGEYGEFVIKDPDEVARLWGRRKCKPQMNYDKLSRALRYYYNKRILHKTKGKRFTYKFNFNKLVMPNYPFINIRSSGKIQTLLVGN
How it was run: as §1

[8] = molecular target: ETV6 (Homo sapiens, UniProt P41212 1-452)
Chain of ETV6 (P41212 whole entry): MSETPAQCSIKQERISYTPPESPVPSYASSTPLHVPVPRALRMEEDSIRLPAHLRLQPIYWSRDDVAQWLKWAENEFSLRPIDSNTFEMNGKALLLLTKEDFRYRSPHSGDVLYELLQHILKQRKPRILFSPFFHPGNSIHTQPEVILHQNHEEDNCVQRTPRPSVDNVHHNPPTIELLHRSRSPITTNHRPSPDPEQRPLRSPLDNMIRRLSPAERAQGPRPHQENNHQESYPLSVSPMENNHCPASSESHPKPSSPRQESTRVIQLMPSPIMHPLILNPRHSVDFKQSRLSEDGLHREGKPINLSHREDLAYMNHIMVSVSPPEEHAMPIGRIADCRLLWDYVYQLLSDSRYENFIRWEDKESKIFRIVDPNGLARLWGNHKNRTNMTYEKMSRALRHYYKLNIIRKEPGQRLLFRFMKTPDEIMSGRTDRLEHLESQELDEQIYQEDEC
How it was run: as §1

Row | Sequence | binding signal [1] | binding signal [2] | binding signal [3] | binding signal [4] | binding signal [5] | binding signal [6] | binding signal [7] | binding signal [8]
1 | GCTTTA | 1.25 fold enrichment (6-mer frequency, TF over GST control) | 1.15 fold enrichment (6-mer frequency, TF over GST control) | 1.2 fold enrichment (6-mer frequency, TF over GST control) | 1.06 fold enrichment (6-mer frequency, TF over GST control) | 1.19 fold enrichment (6-mer frequency, TF over GST control) | 1.08 fold enrichment (6-mer frequency, TF over GST control) | 1.13 fold enrichment (6-mer frequency, TF over GST control) | 1.1 fold enrichment (6-mer frequency, TF over GST control)
2 | ACATTA | 1.21 fold enrichment (6-mer frequency, TF over GST control) | 1.15 fold enrichment (6-mer frequency, TF over GST control) | 1.19 fold enrichment (6-mer frequency, TF over GST control) | 1.12 fold enrichment (6-mer frequency, TF over GST control) | 1.15 fold enrichment (6-mer frequency, TF over GST control) | 1.1 fold enrichment (6-mer frequency, TF over GST control) | 1.15 fold enrichment (6-mer frequency, TF over GST control) | 1.16 fold enrichment (6-mer frequency, TF over GST control)
3 | AAATGA | 1.42 fold enrichment (6-mer frequency, TF over GST control) | 1.29 fold enrichment (6-mer frequency, TF over GST control) | 1.29 fold enrichment (6-mer frequency, TF over GST control) | 1.18 fold enrichment (6-mer frequency, TF over GST control) | 1.42 fold enrichment (6-mer frequency, TF over GST control) | 1.25 fold enrichment (6-mer frequency, TF over GST control) | 1.43 fold enrichment (6-mer frequency, TF over GST control) | 1.47 fold enrichment (6-mer frequency, TF over GST control)
4 | TCGCCT | 1.27 fold enrichment (6-mer frequency, TF over GST control) | 1.23 fold enrichment (6-mer frequency, TF over GST control) | 1.24 fold enrichment (6-mer frequency, TF over GST control) | 1.13 fold enrichment (6-mer frequency, TF over GST control) | 1.15 fold enrichment (6-mer frequency, TF over GST control) | 1.33 fold enrichment (6-mer frequency, TF over GST control) | 1.22 fold enrichment (6-mer frequency, TF over GST control) | 1.32 fold enrichment (6-mer frequency, TF over GST control)
5 | AACTTT | 1.27 fold enrichment (6-mer frequency, TF over GST control) | 1.26 fold enrichment (6-mer frequency, TF over GST control) | 1.2 fold enrichment (6-mer frequency, TF over GST control) | 1.17 fold enrichment (6-mer frequency, TF over GST control) | 1.2 fold enrichment (6-mer frequency, TF over GST control) | 1.3 fold enrichment (6-mer frequency, TF over GST control) | 1.4 fold enrichment (6-mer frequency, TF over GST control) | 1.22 fold enrichment (6-mer frequency, TF over GST control)
6 | ATGTTT | 1.46 fold enrichment (6-mer frequency, TF over GST control) | 1.48 fold enrichment (6-mer frequency, TF over GST control) | 1.29 fold enrichment (6-mer frequency, TF over GST control) | 1.37 fold enrichment (6-mer frequency, TF over GST control) | 1.46 fold enrichment (6-mer frequency, TF over GST control) | 1.47 fold enrichment (6-mer frequency, TF over GST control) | 1.47 fold enrichment (6-mer frequency, TF over GST control) | 1.47 fold enrichment (6-mer frequency, TF over GST control)
7 | ACTAAT | 1.27 fold enrichment (6-mer frequency, TF over GST control) | 1.24 fold enrichment (6-mer frequency, TF over GST control) | 1.28 fold enrichment (6-mer frequency, TF over GST control) | 1.21 fold enrichment (6-mer frequency, TF over GST control) | 1.45 fold enrichment (6-mer frequency, TF over GST control) | 1.27 fold enrichment (6-mer frequency, TF over GST control) | 1.12 fold enrichment (6-mer frequency, TF over GST control) | 1.31 fold enrichment (6-mer frequency, TF over GST control)
8 | TCATAT | 1.22 fold enrichment (6-mer frequency, TF over GST control) | 1.3 fold enrichment (6-mer frequency, TF over GST control) | 1.27 fold enrichment (6-mer frequency, TF over GST control) | 1.23 fold enrichment (6-mer frequency, TF over GST control) | 1.05 fold enrichment (6-mer frequency, TF over GST control) | 1.19 fold enrichment (6-mer frequency, TF over GST control) | 1.26 fold enrichment (6-mer frequency, TF over GST control) | 1.24 fold enrichment (6-mer frequency, TF over GST control)
9 | TTTAGC | 1.19 fold enrichment (6-mer frequency, TF over GST control) | 1.21 fold enrichment (6-mer frequency, TF over GST control) | 1.01 fold enrichment (6-mer frequency, TF over GST control) | 1.08 fold enrichment (6-mer frequency, TF over GST control) | 1.03 fold enrichment (6-mer frequency, TF over GST control) | 1 fold enrichment (6-mer frequency, TF over GST control) | 1.13 fold enrichment (6-mer frequency, TF over GST control) | 1.12 fold enrichment (6-mer frequency, TF over GST control)

Reference: publication PMC7862700, “An all-to-all approach to the identification of sequence-specific readers for epigenetic DNA modifications on cytosine”
